Coupling enz: qHTS Assay for Inhibitors of Fructose-1,6-bisphosphate Aldolase from Giardia Lamblia: Coupling assay counterscreen; coupling enzyme system counterscreen, AmpLite Red fluorescence; activity change, negative = inhibition, % at 58.2 µM, hits read low; 0.67% of 290,000 active; in the data active = activity change below about -30%
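Counterscreen lacking aldolase: glyceraldehyde-3-phosphate coupling-enzyme reagent preincubated 10 min at RT with compound (at 57.5 uM final), then substrate/coupling system with AmpLite Red added; fluorescence read at 525/598 nm after 20 min RT.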
VDR inh: Inhibitors of the vitamin D receptor (VDR): qHTS; Vitamin D3 receptor (Homo sapiens), P11473; Potency, µM, for inactives: max response, negative = inhibition, most hits filed as inhibitors; 0.93% of 400,000 active; VDR-SRC2-3 peptide fluorescence polarization, 2 h; note: potency is the fitted concentration of half-maximal effect
Target sequence (P11473 whole entry, looked up): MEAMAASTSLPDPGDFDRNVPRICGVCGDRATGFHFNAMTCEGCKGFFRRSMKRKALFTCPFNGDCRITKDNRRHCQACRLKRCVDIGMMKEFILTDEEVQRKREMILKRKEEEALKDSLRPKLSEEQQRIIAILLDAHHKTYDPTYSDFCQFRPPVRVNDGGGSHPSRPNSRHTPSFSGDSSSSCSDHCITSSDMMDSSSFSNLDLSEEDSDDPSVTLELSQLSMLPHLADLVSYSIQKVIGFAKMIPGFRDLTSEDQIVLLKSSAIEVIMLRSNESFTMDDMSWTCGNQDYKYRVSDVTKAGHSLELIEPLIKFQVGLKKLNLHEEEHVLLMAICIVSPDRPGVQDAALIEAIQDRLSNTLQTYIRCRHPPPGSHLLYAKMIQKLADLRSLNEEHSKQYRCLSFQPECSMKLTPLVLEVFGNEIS
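The screen uses fluorescence polarization to detect compounds that interfere with recruitment of the SRC2-3 coactivator peptide to VDR; plates are read after 2 h at room temperature.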
PLK1 PBD inh: qHTS for Inhibitors of PLK1-PDB (polo-like kinase 1 - polo-box domain): Primary Screen. Serine/threonine-protein kinase PLK1 (Homo sapiens), P53350. Plk1 PBD binding of FITC phosphopeptide, fluorescence polarization. Potency, µM, for inactives: max response, negative = inhibition, most hits filed as inhibitors. 2.8% of 360,000 active. AID 720504, 2013; note: potency is the fitted concentration of half-maximal effect; series mostly up to about 57 µM; nearly all actives have a fitted effect of over 65% in size
USP1-UAF1 inh: Inhibitors of USP1/UAF1: Primary Screen | Potency, µM (titrated, usually from 57.1 µM), for inactives: top-dose activity change, negative = inhibition, actives largely listed as inhibitors | Ubiquitin carboxyl-terminal hydrolase 1 (Homo sapiens), O94782 | 0.23% of 390,000 active | recombinant USP1/UAF1, Ub-Rhodamine cleavage fluorescence; note: potency is the fitted concentration of half-maximal effect; nearly all actives have a fitted effect of over 60% in size
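High-throughput fluorogenic screen: 1nM USP1/UAF1 complex, Ub-Rho substrate 150nM final, 50mM HEPES pH 7.8 with 0.5mM EDTA, 0.1 mg/ml BSA, 1mM TCEP and 0.01% Tween-20.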
GALK inhibitor: qHTS Assay for Inhibitors of Human Galactokinase (GALK). Purified GALK, Kinase-Glo residual ATP luminescence. Potency, µM (titrated, usually from 57.5 µM), for the others: at the top dose activity change, negative = inhibition, most hits filed as inhibitors. 0.007% of 270,000 active; note: potency is the fitted concentration of half-maximal effect
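The enzyme phosphorylates galactose (100 uM) using ATP (35 uM); inhibition is detected as higher residual ATP, quantified by bioluminescence after 1 h reaction at room temperature, pH 8.0.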
USP2a block: qHTS Assay for Inhibitors of Ubiquitin-specific Protease USP2a Using CHOP2 as the Reporter; Ubiquitin carboxyl-terminal hydrolase 2 (Homo sapiens), O75604; USP2 core, Ub-CHOP2 coupled fluorogenic reporter, 485/531; Potency, µM (highest dose often 38.3 µM), for inactives: at the highest dose activity change, negative = inhibition, hits mostly inhibitors; 0.01% of 330,000 active;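 note: potency is the fitted concentration of half-maximal effect; plate controls were DMSO wells for no effect and full inhibition by NEM control for full effect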
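USP2 core (10nM final) preincubated 30min RT with compound in 20mM Tris-HCl pH 8.0, 2mM CaCl2, 2mM beta-mercaptoethanol, 0.05% CHAPS; 25nM Ub-CHOP2 plus 25nM reporter substrate added, fluorescence (Ex485/Em531) read after 60min.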
Active calls of the source: *; ? = inconclusive; / = not tested or not shown; ! = not active in a repeat. The list is not random: actives were taken first. Their share in the collection is about 3.2%. Unless noted, calls come from the whole dose curve; as a rule, active = well fitted curve in the direction sought with a large enough effect; inconclusive = small, poorly fitted or top-dose-only effect, or another doubt; inactive = no such curve, though single readings can be large; an effect the other way counts as inactive or inconclusive. Unless noted, % is set by controls: 0 for no effect and ±100 for the full control effect.

SMILES | Coupling enz | VDR inh | PLK1 PBD inh | USP1-UAF1 inh | GALK inhibitor | USP2a block
O=c1c(C(c2ccc(Cl)cc2)c2c(O)nc3n(c2=O)CCCS3)c(O)nc2n1CCCS2 | 10 | 15% | ? | ? | 0% | -1%
Cc1ccc(NC(=O)CCS(=O)(=O)c2ccc(Br)cc2)nc1 | 0 | 50µM* | 12µM* | -1% | 2% | 1%
COc1ccccc1Oc1ccc2c(c1)C(=O)N(c1ccc(C)cc1)C2=O | -2 | 14% | -8% | 1% | -3% | 7%
C=CCCC1CN(CCCC)S(=O)(=O)c2c(F)cccc2O1 (centres undefined) | / | 89µM* | 21µM* | -11% | / | /
CCN(CC)C(=O)CSc1nc2c(sc(=S)n2-c2ccccc2)c(=O)n1-c1ccc(OC)cc1OC | 0 | 25µM* | 3µM* | -26% | / | 2%
Nc1ccc(O)cc1 | / | 79µM* | / | / | / | /
CC(=O)Oc1ccc(C(=O)Nc2cccc(C(=O)NC(C)(C)C)c2)cc1 | 1 | -22% | -23% | -15% | 7% | 0%
CC/C(C)=C1/NC(=O)NC1=O | / | 8% | -15% | 2% | / | /
C=CCn1c(C)cc(C(=O)CSc2nnc(NCc3ccccc3)s2)c1C | -1 | 22% | -6% | -10% | 1% | 6%
O=C(O)CN1CCN(CC(=O)O)CCN(CC(=O)O)CCN(CC(=O)O)CC1 | / | -12% | 8% | -6% | / | 2%
CC(C)CSc1nc2c(c(=O)[nH]c(=O)n2C)n1CC(O)COc1cccc2ccccc12 (centres undefined) | 3 | ? | 11µM* | 0% | 1% | 3%
CC(=O)c1ccc(NC(=O)CCc2c(C)nn(-c3ccc(N4CCOCC4)nn3)c2C)cc1 | 1 | ? | 21µM* | -16% | -3% | -1%
O=C(NCc1cccc(Cl)c1)c1ccc2nc(N3CCOCC3)sc2c1 | 6 | -24% | 27µM* | -9% | / | 2%
COCCSc1ccccc1C(=O)Nc1nnc(COC)s1 | 2 | 1% | 27µM* | -9% | -4% | 0%
N#Cc1ccc(/C=C\c2nccc3c2[nH]c2ccccc23)cc1 | 0 | 12% | 33% | 22µM* | 0% | 8%
Cc1nnc(C)c2c(C)n(C(C)c3ccccc3)c(C)c12 (centres undefined) | -33* | 8% | -5% | -8% | 2% | -3%
COc1cccc(C(=O)N2CCN(S(=O)(=O)Cc3ccccc3)CC2)c1OC | -1 | 8% | -11% | -3% | 0% | 1%
Cc1nc(NC(=O)c2ccc([N+](=O)[O-])cc2Cl)sc1C(=O)N(C)C | -4 | ? | 19µM* | ? | 2% | 0%
COc1cc(OC)cc(-c2nc(-c3ccccc3OC)no2)c1 | -1 | -22% | 27µM* | -3% | -1% | 0%
CC1Oc2ccccc2C=C1/C=C1/SC(N2CCOCC2)=NC1=O (centres undefined) | -44* | -19% | -7% | 1% | -1% | 0%
COc1cc(C(=O)ON=C2C(C)=CC(=O)C=C2C)cc(OC)c1OC | -24 | 89µM* | ? | -12% | -2% | -1%
Cn1c(CO)c(-c2ccccc2)c2cc([N+](=O)[O-])ccc21 | 3 | 15% | -4% | -8% | -1% | -1%
O=C(CSc1nc2ccccc2n1CC(=O)N1CCCCC1)N1CCCCC1 | -1 | 0% | 0% | -13% | 0% | 2%
O=C(Nc1cccc(Cl)c1Cl)Nn1cnnc1 | 3 | -15% | -8% | -12% | 1% | 2%
COc1cccc(CNC(=O)COC(=O)CN(C)S(=O)(=O)c2ccc(NC(C)=O)cc2)c1 | / | 9% | -9% | -3% | 7% | 1%
SMILES | Coupling enz | VDR inh | PLK1 PBD inh | USP1-UAF1 inh | GALK inhibitor | USP2a block
Cc1cnc(CNc2nc(-c3ccccc3C)nc3ccccc23)cn1 | 1 | 1% | / | / | / | /
CN(C)CCCNCC(=O)c1c(-c2ccccc2)n(C)c2ccccc12 | -4 | 79µM* | -21% | -23% | -2% | -13%
Fc1ccc(Nc2ncncc2-c2ccoc2)cc1 | -1 | 32µM* | / | / | / | /
CN1CCN(S(=O)(=O)c2ccc(Cl)s2)CC1 | / | 9% | 2% | -24% | -2% | 1%
COc1ccc(NS(=O)(=O)c2cccc(C(=O)N/N=C(\C)c3ccc(-n4ccnc4)cc3)c2)cc1 | -46* | 0% | -11% | ? | 1% | -5%
CCn1nc(CC(C)C)cc1C(=O)N1CCCC(Nc2ccc(OC)cc2)C1 (centres undefined) | 0 | -30% | 27µM* | -3% | 7% | 0%
Cc1ccc(C(=O)OCC(=O)c2cc(C)n(CC3CCCO3)c2C)cc1 (centres undefined) | 0 | -4% | -2% | ? | 0% | -6%
CCC1(CC)NC(=O)N(CC(=O)OCn2nnc3ccccc3c2=O)C1=O | 2 | -9% | -8% | -14% | 1% | 8%
CCOCC(=O)Nc1nnc(COc2ccc(Cl)cc2)s1 | 5 | 79µM* | 6.7µM* | -6% | 2% | 3%
CCOc1c(Cl)cc(CNc2ccc(N3CCCC3)cc2)cc1OC | -30 | 14µM* | ? | -33% | 0% | 2%
O=C1c2ccccc2C(=O)c2c1cccc2N(CCO)CCO | -20 | -2% | -21% | -33% | / | 4%
COc1ccc(NC(=O)CC2C(=O)NCCN2C(=O)c2ccc(Cl)cc2)cc1 (centres undefined) | 1 | -9% | 1% | -12% | 8% | 1%
Oc1ccc(CNc2cccc(C(F)(F)F)c2)c2cccnc12 | / | / | / | / | / | 1%
Cc1cc(C)c(NC(=S)NCCO)c(C)c1 | 0 | -12% | 4% | -12% | -2% | 3%
CC(C)=CCC/C(C)=C/Cc1c(O)ccc(C(=O)/C=C/c2ccc(O)cc2)c1O | -5 | -13% | 13% | -22% | / | -2%
COc1cc(OC)c(OC)cc1CN1CCCC(C(=O)N2CCCC2)C1 (centres undefined) | -2 | -1% | 6% | -17% | -1% | -1%
CC(=O)Nc1cccc(C(=O)/C=C/c2ccc(N(C)C)cc2)c1 | -8 | -3% | 47% | 5.6µM* | 1% | 6%
O=C(Nc1ccc(Br)cc1)N1CCc2ccccc2C1 | -2 | 7% | -1% | -15% | 2% | -1%
